Assay outcomes from PubChem BioAssay.
GCN5L2 inh – blocks human GCN5L2 histone acetyltransferase; Q92830; Potency, µM (highest dose often 58.9 µM), without a hit: at the highest dose activity change, negative = inhibition, hits mostly inhibitors; hit rate 0.21% among 390,000; GCN5L2 HAT assay, ThioGlo1 CoA-SH fluorescence; AID 504327
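Preincubate 20nM GCN5L2 with compound 15 min, RT → add 50uM ThioGlo1 + 75uM H3(1-25) + 70uM acetyl-CoA → read fluorescence 0 and 20 min. Primary qHTS; fluorescent artifacts likely.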
PLK1 PBD block – blocks phosphopeptide binding to human PLK1 polo-box domain; Plk1 PBD binding of FITC phosphopeptide, fluorescence polarization; hit rate 2.8% among 360,000; Potency, µM, for inactives: max response, negative = inhibition, hits mostly inhibitors; AID 720504; P53350; further: series mostly up to about 57 µM; nearly all actives have a fitted effect of over 65% in size
TDP1 cell noCPT – qHTS for Inhibitors of human tyrosyl-DNA phosphodiesterase 1 (TDP1): qHTS in cells in absence of CPT; DT40 Tdp1-/- hTDP1 cells, no CPT, ATP luminescence, 48 h; Potency, µM (top dose mostly 46.2 µM), for the others: at the top dose activity change, negative = growth inhibition, usual class: inhibitors; hit rate 15% among 420,000; AID 686978, 2013; further: nearly all actives have a fitted effect of over 55% in size
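Chicken DT40 Tdp1-/- cells complemented with human TDP1, screened without camptothecin (DMSO vehicle only), 400 cells/well. Compounds pin-transferred, cells incubated at 37 °C for at least 48 hr. Growth read as ATP-dependent luminescence (CellTiter-Glo, 30 min at RT).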
TDP1 block – blocks human tyrosyl-DNA phosphodiesterase 1. Potency, µM (doses to about 130 µM), without a hit: top-dose activity change, negative = inhibition, most hits filed as inhibitors. recombinant TDP1, AlphaScreen DNA substrate cleavage. Q9NUW8. hit rate 0.28% among 350,000. AID 485290; further: nearly all actives have a fitted effect of over 40% in size
Target sequence (Q9NUW8 whole entry, looked up): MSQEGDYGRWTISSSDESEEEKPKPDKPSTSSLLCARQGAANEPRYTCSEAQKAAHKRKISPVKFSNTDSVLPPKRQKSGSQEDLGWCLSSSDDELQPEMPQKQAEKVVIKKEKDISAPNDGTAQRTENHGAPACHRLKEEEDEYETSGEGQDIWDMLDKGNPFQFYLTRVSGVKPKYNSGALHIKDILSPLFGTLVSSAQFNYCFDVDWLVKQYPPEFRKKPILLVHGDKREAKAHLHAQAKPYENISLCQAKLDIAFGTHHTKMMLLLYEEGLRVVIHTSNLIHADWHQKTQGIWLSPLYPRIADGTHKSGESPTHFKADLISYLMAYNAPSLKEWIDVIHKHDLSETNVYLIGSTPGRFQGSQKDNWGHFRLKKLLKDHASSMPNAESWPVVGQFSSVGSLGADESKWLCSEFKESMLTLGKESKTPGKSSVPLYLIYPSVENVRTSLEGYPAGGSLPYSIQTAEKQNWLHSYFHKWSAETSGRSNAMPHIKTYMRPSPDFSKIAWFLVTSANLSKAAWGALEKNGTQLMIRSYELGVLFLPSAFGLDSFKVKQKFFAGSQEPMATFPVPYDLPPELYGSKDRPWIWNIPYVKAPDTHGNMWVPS
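Signal: AlphaScreen proximity between streptavidin donor and anti-FITC acceptor beads on intact substrate. Reaction: Tdp1 1 nM, substrate 15 nM final, 5 min RT after 15 min compound preincubation.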
TDP1 cell CPT – DT40-hTDP1 cell growth loss with CPT; hit rate 12% among 420,000; AID 686979; chicken DT40 Tdp1-/-;hTDP1 cells + 20 nM CPT, ATP luminescence, 48 h; Potency, µM (series often up to 46.2 µM), inactives show at the highest dose activity change, negative = growth inhibition, most hits filed as inhibitors; further: nearly all actives have a fitted effect of over 55% in size
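Cell growth measured by CellTiter-Glo luminescence after a minimum 48 h, 37 C compound exposure with 20 nM CPT in Tdp1-knockout DT40 cells stably expressing hTDP1, seeded 400/well; qHTS titration format.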
VDR inhibitor – blocks the human vitamin D receptor | Potency, µM, for inactives: max response, negative = inhibition, usual class: inhibitors | hit rate 0.93% among 400,000 | AID 504847 | P11473 | VDR-SRC2-3 peptide fluorescence polarization, 2 h
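Fluorescence polarization assay measuring small-molecule disruption of VDR binding to the coregulator peptide SRC2-3. Compounds were pin-transferred (23 nl) into the reagent mix and incubated 2 h at room temperature before reading.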
* marks the source's active call; other numbers are inactive results; ? = inconclusive; . = no result given; [ ] = dose if it differs, or a comment. In the library only some 18% were active in any assay of this set; here they are far more common. The call rests on the fitted dose curve; in most records, active means well fitted curve in the direction sought with a large enough effect; inconclusive means small, poorly fitted or top-dose-only effect, or another doubt; inactive means no such curve, though single readings can be large; an effect the other way counts as inactive or inconclusive. On the % scale 0 is the no-effect control and ±100 the full control effect; potency means the concentration at half of the fitted maximal effect.

SMILES | GCN5L2 inh | PLK1 PBD block | TDP1 cell noCPT | TDP1 block | TDP1 cell CPT | VDR inhibitor
Cc1ccc(N(CC(=O)NC(C)c2ccccc2)S(=O)(=O)c2c(C)noc2C)cc1 (stereo not drawn) | -6.4% | -14.4% | 16.4µM* | 12.3% | ? | -12.2%
CC(C)c1cnc2c(c1SCC(=O)NC(C)(C)C)c(=O)n(C)c(=O)n2C | -5.5% | . | -18.4% | -2.7% | 4.5% | 7.0%
Cc1ccc(CNC(=O)CN2C(=O)CSc3ccc(S(=O)(=O)N(C)C)cc32)cc1 | 4.0% | . | -6.7% | 0.0% | ? | 4.9%
Cc1c(C(=O)Nc2ccc3nc(N4CCOCC4)sc3c2)oc2ccccc12 | -14.5% | -11.3% | ? | -0.1% | 25.9µM* | 1.9%
CCCCC(OC(=O)CN1C(=O)COc2ccccc21)C(=O)NC1CCCCC1 (stereo not drawn) | 0.0% | -7.7% | 16.4µM* | . | -1.2% | -7.3%
Cc1sc2ccccc2[n+]1CCC[n+]1c(C)sc2ccccc21 | . | . | 1.78µM* | . | 2µM* | .
Cc1nc(C(F)(F)F)ccc1C(=O)N1CCC1(C)C(=O)NCc1ccc(Cl)cc1 (stereo not drawn) | . | -9.2% | ? | . | -29.0% | .
O=C(O)COc1ccc2oc3ccccc3c2c1 | -0.9% | -6.6% | 1.9% | 4.8% | 3.9% | -10.2%
O=C(Nc1ccccc1F)Nc1ccc([N+](=O)[O-])cc1Cl | -7.7% | -1.7% | ? | . | ? | -23.4%
CC(=O)c1sc(NC(=O)CCS(=O)(=O)c2ccccc2)nc1C | -4.5% | -24.3% | 5.8µM* | 3.9% | 5.17µM* | 23.0%
CCOC(=O)N1CC=C2C(C#N)=C(N)C(C#N)(C#N)[C@H](c3ccccc3OCC)[C@H]2C1 | -7.0% | -13.2% | ? | -7.1% | ? | ?
COc1ncc(-c2ccc(N3C(c4ccsc4)=Cc4ccccc4C3CC(C)=O)cc2)cn1 (stereo not drawn) | . | -12.1% | ? | . | ? | .
Cc1cc2cc(CCNC(=O)c3cccc([N+](=O)[O-])c3)c(=O)[nH]c2cc1C | -4.5% | 1.3% | 16.4µM* | 3.0% | ? | -6.9%
Cc1ccc2[nH]c(C(=O)Nc3ccc(F)cc3)cc2c1 | -5.4% | -3.8% | 2.7% | . | -23.5% | -0.9%
Cc1cc(C)c(S(=O)(=O)Nc2ccc3c4c(cccc24)CC3)c(C)c1 | 2.2% | -0.3% | 3.66µM* | 4.1% | -101.0% | 9.4%
CN(C)c1ccc(Nc2ccc([N+](=O)[O-])cn2)cc1 | -0.1% | -24.4% | ? | . | 0.5% | 2.5%
Cc1c(C)n(Cc2ccccc2)c2ccc(C(=O)O)cc12 | . | -6.6% | -14.1% | . | 5.7% | -5.7%
CC(C)NC[C@H]1CCc2cc(CO)c([N+](=O)[O-])cc2N1 | 5.2%[21.4 µM] | . | . | 12.8%[21 µM] | . | -6.6%
CCCCN(CC)C(=O)c1oc2ccc(S(=O)(=O)N3CCCC3)cc2c1C | -8.6% | 29.9µM* | -19.6% | 1.7% | ? | ?
COc1ccc(C2/C(=C(/O)c3ccc(Br)cc3)C(=O)C(=O)N2C)cc1 (stereo not drawn) | -14.6% | -3.9% | -2.0% | . | 14.5% | -1.4%
CC1(Oc2ccc(-n3ccnc3)cc2)CCN(Cc2cccn2-c2nccs2)C1 (stereo not drawn) | . | -3.9% | 18.4µM* | . | 29.1µM* | .
COc1ccc(-c2nc3ccc(Cl)cn3c2CC(C)(C)C)cc1OC | . | 5.9% | -55.1% | . | ? | .
CNC(=O)c1cc2ccccc2o1 | -2.4% | -1.8% | -9.3% | -7.1%[56.1 µM] | 1.3% | 13.7%
N#Cc1cc2c(nc1SCc1ccccc1)CCCCC2 | -0.2% | 3.77µM* | 20.6µM* | . | 18.4µM* | -21.0%
CC(=O)c1ccc(-c2cnc3c(NC=O)cc(-c4ccccc4Oc4ccccc4)cn23)cc1 | . | 2.8% | 20.6µM* | . | ? | .
SMILES | GCN5L2 inh | PLK1 PBD block | TDP1 cell noCPT | TDP1 block | TDP1 cell CPT | VDR inhibitor
CCCN(CC(=O)Nc1ccccc1C)C(=O)/C=C/c1ccc(OC)c(OC)c1 | . | 3.3% | -17.2% | . | -28.7% | .
COc1cc(CNC(C)C23CC4CC(CC(C4)C2)C3)ccc1OCC(=O)NC(C)(C)C (stereo not drawn) | 26.4% | -1.3% | 20.6µM* | . | -106.8% | 3.9%
Cc1ccc(S(=O)(=O)NC(=O)c2cc(C)n(-c3cc(S(=O)(=O)N4CCOCC4)ccc3N3CCCC3)c2C)cc1 | -12.4% | 29.9µM* | -17.3% | 7.9% | ? | 18.0%
COc1ccc(NC(=O)CCS(=O)(=O)c2cc(Br)cc3c2N(C(C)=O)CC3)c(OC)c1 | -3.8% | . | -9.4% | 0.0% | -22.5% | 1.5%
NC(=O)c1ccc(NC(=O)CNc2cc(S(=O)(=O)N3CCOCC3)ccc2N2CCCC2)cc1 | . | -5.0% | ? | . | -21.8% | 30.4%
O=[N+]([O-])c1cccc(-c2nc(-c3cccs3)c(-c3cccs3)[nH]2)c1 | -2.9% | -22.7% | 20.6µM* | 9.8% | 20.6µM* | 2.7%
CCCCn1c(CN2CCN(C(=O)OCC)CC2)nc2c1c(=O)n(C)c(=O)n2C | -9.6% | -0.8% | 9.2µM* | 0.0% | 11.6µM* | -11.3%
O=C(NC1CCCCC1)C1CCCN(S(=O)(=O)c2ccc(F)cc2)C1 (stereo not drawn) | 1.2% | ? | ? | 7.1% | -19.3% | -6.6%
CCCCCn1c(SCCN2CCOCC2)nc2c1c(=O)[nH]c(=O)n2C | -5.5% | 29.9µM* | ? | 0.0% | -3.1% | -6.2%
O=Cc1ccc(-c2cccs2)s1 | . | -19.7% | -8.8% | . | -7.5% | -19.3%
N=c1n(Cc2ccc(Cl)cc2)c2ccccc2n1CC(O)COc1ccccc1 (stereo not drawn) | -2.2% | -10.1% | 8.2µM* | 3.7% | ? | 5.4%
Cn1c(C=O)c(C#CC(C)(C)O)c2ccccc21 | -15.8% | -24.9% | ? | -4.0% | ? | -9.0%
O=C1CC(c2ccc(Cl)cc2)N=C(NC(=O)c2ccccc2)N1 (stereo not drawn) | -3.6% | . | -16.1% | -1.9% | -22.1% | -0.6%
O=C(c1ccccc1)c1ccc(C(=O)N2CCN(c3ccc(F)cc3)CC2)o1 | -2.0% | -2.1% | 11.6µM* | 6.2% | ? | 3.6%
Cc1cc(C)c(OCC(=O)NCC2CCCO2)c(C)c1 (stereo not drawn) | 0.5% | -3.4% | -0.3% | 5.3% | 4.4% | 0.5%
CN(Cc1ccccc1)c1ccc(C(CC(N)=O)NC(=O)c2ccccc2)cc1[N+](=O)[O-] (stereo not drawn) | -7.6% | -3.5% | 16.4µM* | . | 23.1µM* | -14.9%
CN1CCN(C(=O)CCCN2C(=O)/C(=C/c3ccccc3)SC2=S)CC1 | -7.3% | -10.5% | 16.4µM* | 0.0% | 18.4µM* | 7.5%
Cc1cc(C(=O)NCc2cccs2)c(C)o1 | -3.8% | ? | 18.4µM* | -5.6% | 25.9µM* | ?
CCN1CCN(c2ccc(S(=O)(=O)N3CCCCC3)cc2NC(=O)c2ccc(OC(F)F)cc2)CC1 | -4.4% | -3.6% | ? | -3.3% | ? | -16.4%
